Our source for the growth inhibition values is PubChem BioAssay (NCI).

Structures are written as SMILES. Several values for one entry are separate records, joined by “and”; a condition that tells them apart may be missing. Equal entries are not always repeated. About 79,000 compounds went through this panel and 15% of them were active in at least one assay; those are over-represented in the sample as a whole. A number with no mark means an inactive call. Activity calls are given as the source filed them. Cut-off read from the data, not from the text of the source: active = growth inhibition above about 70%; inactive = the rest.

Test [1] can be described thus: NCI Yeast Anticancer Drug Screen. Data for the rad50 strain (AID 155).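 Note: 0% = growth of vehicle-only cultures of the same strain.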 Particulars: S. cerevisiae rad50 strain growth inhibition, stronger effect = higher value; at 50.0 µM unless noted. The method, boiled down:
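DNA repair mutant yeast, compound exposure, growth read-out; inhibition is taken relative to vehicle.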

The nature of test [2]: NCI Yeast Anticancer Drug Screen. Data for the mec2-1 strain (AID 157). Particulars: S. cerevisiae mec2-1 strain, stronger effect = higher value; at 50.0 µM unless noted. Summed up:
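Readout is yeast growth inhibition, normalised to vehicle-treated controls, in the mec2-1 strain exposed to compound.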

Test [3] is described as follows: NCI Yeast Anticancer Drug Screen. Data for the sgs1 mgt1 strain (AID 161).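 Note: 0% = growth of cultures given vehicle only.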 Particulars: S. cerevisiae sgs1 mgt1 strain, stronger effect = higher value; at 50.0 µM unless noted. Summed up:
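Percent growth inhibition was derived by comparing compound-exposed mutant yeast with vehicle-exposed cultures. The strain carries alterations in DNA damage repair.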

Test [4] can be described thus: NCI Yeast Anticancer Drug Screen. Data for the cln2 rad14 strain (AID 165).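 Note: 0% = growth equal to vehicle treated cultures.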 Particulars: S. cerevisiae cln2 rad14 strain, stronger effect = higher value; at 50.0 µM unless noted. Summed up: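 Relative to vehicle controls, growth inhibition of compound-treated cln2 rad14 yeast was recorded.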
Test [5] in a line: NCI Yeast Anticancer Drug Screen. Data for the bub3 strain (AID 167). Particulars: S. cerevisiae bub3 mutant strain, stronger effect = higher value; at 50.0 µM unless noted. Summed up:
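In this screen, a yeast mutant lacking normal mitotic checkpoint function is challenged with compound. Relative growth versus vehicle gives the inhibition value.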

Test [6] is described as follows: NCI Yeast Anticancer Drug Screen. Data for the mlh1 rad18 strain (AID 175). Particulars: S. cerevisiae mlh1 rad18 strain growth inhibition, stronger effect = higher value; at 50.0 µM unless noted. The method, boiled down: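 Test agents were incubated with a yeast strain of defined genotype (DNA damage repair defect). Inhibition of growth was derived by comparison with vehicle-exposed cultures.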

For `Cc1cc(=O)[nH]c(NN2C(Cl)C(=O)C2c2ccccc2O)n1` (stereo not given), the growth inhibition is 16.4% in test [1]; -31.5% in test [2]; 13.3% in test [3]; 2.95% in test [4]; -9.3% in test [5]; -13.8% in test [6].
In the case of `O=C1NCCCC1C(=O)Nc1cccc2c1NCCC2` (stereo not given), the growth inhibition in test [1] is -10.2%; in test [2] it was -40.4%; in test [3], 0.95%; in test [4], -1.45%; in test [5], 39.6%; in test [6], -32.4%.
On to `O=C1NC(=O)C2(CCCC2)N1`, for which the growth inhibition in test [1] was -9.4%; in test [2] it was 8.05%; in test [3] it was 2.8%; in test [4], -74%; in test [5], 7.45%; in test [6], -37.9%.
`Cc1cc2ccccc2c(N=Cc2cc(Br)cc(Br)c2O)c1C#N`: the growth inhibition in test [1] is 59.8%; in test [2], 87.5% (active); in test [3] it was 96.8% (active); in test [4], 60.2%; in test [5], 83.8% (active); in test [6], 97.8% (active).
On to `Cc1ccc2c(-c3cccc4ccccc34)c3ccccc3cc2c1`, for which the growth inhibition in test [1] was 5.45%; in test [2] it was 9.65%; in test [3] it was -12%; in test [4] it was -8.4%; in test [5] it was 8.95%; in test [6], -7.75%.
As for `O=C(NC(=S)Nc1ccccc1F)c1cccc([N+](=O)[O-])c1`, the growth inhibition was 26.1% in test [1]; 77.2% (active) in test [2]; 79.2% (active) in test [3]; 11.4% in test [4]; 49.7% in test [5]; 80% (active) in test [6].
As to `C=CCCCC1CCCNC1=S` (stereo not given), the growth inhibition in test [1] was 8.3%; in test [2] it was 6.1%; in test [3] it was 20.4%; in test [4], 12.6%; in test [5], 28.9%; in test [6], 20.9%.
Take `O=C(O)/C=C(/CC(=O)O)C(=O)O`: the growth inhibition was -34.9% in test [1]; -11.3% in test [2]; -17.2% in test [3]; 0.35% in test [4]; -27.8% in test [5]; -7.45% in test [6].
`C=C(C)[C@H]1C=C[C@@H](OC(=O)c2cccnc2)[C@@]23CO[C@@](C)([C@H](OC(=O)c4cccnc4)[C@@]4(OC(C)=O)C[C@H](C)[C@H](OCCC)[C@@H]4[C@H]2OC(C)=O)[C@H]13`: the growth inhibition in test [1] is -11.2%; in test [2] it was -6.1%; in test [3], 27.4%; in test [4] it was 35.4%; in test [5] it was 22.6%; in test [6] it was 79.8% (active).
In the case of `CC1=NN(c2ccccc2)C(=O)C1O` (stereo not given), the growth inhibition in test [1] is 12.1%; in test [2] it was 16.2%; in test [3] it was -6.05%; in test [4], -25.4%; in test [5], -10.6%; in test [6], 2.5%.
Consider `NCCS(=O)(=O)O`, for which the growth inhibition in test [1] was 1.8%; in test [2], 8.7%; in test [3] it was 7.7%; in test [4] it was 19.8%; in test [5], -5.6%; in test [6], -6.95%.
Consider `COc1ccccc1N=C(N)N/N=C/c1c[nH]c2ccccc12`, for which the growth inhibition in test [1] was 0.25%; in test [2] it was -8.85%; in test [3] it was -9.6%; in test [4] it was 17%; in test [5], 1.45%; in test [6], 15.2%.
On to `O/N=C1/C2CC3CC1(c1ccccc1)CC(/C3=N/O)/C2=N\O` (stereo not given), for which the growth inhibition in test [1] was 9.15%; in test [2], 17.3%; in test [3] it was -12.1%; in test [4] it was 0.35%; in test [5], -17.8%; in test [6], -4.75%.
As to `CC1(CCC(=O)O)C(=O)C(=O)CC2C1CCC1(C)C(O)CCC21` (stereo not given), the growth inhibition was -9.5% in test [1]; -0.6% in test [2]; -7.25% in test [3]; 0.15% in test [4]; -4.1% in test [5]; -17.4% in test [6].
With `Cc1nn(C)c(N)c1C#N`, the growth inhibition in test [1] was -15.9% and 8%; in test [2], -11.7% and 5.95%; in test [3], -24.6% and 3.6%; in test [4], 0.3% and 26.9%; in test [5] it was -8.45% and -6.5%; in test [6], -18.2% and -7.45%.
In the case of `CCCCCC(=O)CC(=O)C(CC)CC`, the growth inhibition was 16.4% in test [1]; 12.9% in test [2]; -1.55% in test [3]; 1.35% in test [4]; 6.5% in test [5]; 12.9% in test [6].
Turning to `CC1CCC2C(=O)OC(=O)C2C1` (stereo not given), the growth inhibition is 6.2% in test [1]; -10.2% in test [2]; 11.6% in test [3]; 23.6% in test [4]; 18.4% in test [5]; 4.7% in test [6].
Regarding `COC(=O)[C@H](Cc1c[nH]c2ccccc12)NC(=O)OCC1OC(n2cc(C)c(=O)[nH]c2=O)CC1N=[N+]=[N-]` (stereo not given in full), the growth inhibition in test [1] is -0.35%; in test [2] it was -20.4%; in test [3], -3.5%; in test [4], 9.3%; in test [5], -13.6%; in test [6], -79.5%.
On to `O=C(NNC(=O)c1ccc2ccccc2c1)c1ccc(Cl)cc1`, for which the growth inhibition in test [1] is -19.2%; in test [2], -51%; in test [3], -11%; in test [4], 3.55%; in test [5], -13.6%; in test [6], -9.75%.
Turning to `CC(=O)Oc1ccc(CCC(=O)O)cc1`, the growth inhibition in test [1] is 18.8%; in test [2], 12.6%; in test [3] it was 6.9%; in test [4], 57.9%; in test [5], 11.4%; in test [6], 20.9%.
